This note sets out measurements from PubChem BioAssay (Tox21).

Values joined by “and” are separate entries in the source; they are usually repeats but may differ in a detail not shown here. Equal entries are not always repeated. Records with an inconclusive call do not appear. Where a call stands in place of a potency, no number is given. Active and inactive are the calls of the source. Unless noted, calls come from the whole dose curve; as a rule, active = well fitted curve in the direction sought with a large enough effect in the repeat runs; inconclusive = weak or mixed curves; inactive = no such curve, though single readings can be large; an effect the other way counts as inactive or inconclusive.

Estrogen receptor (Homo sapiens), sequence (P03372 whole entry, looked up): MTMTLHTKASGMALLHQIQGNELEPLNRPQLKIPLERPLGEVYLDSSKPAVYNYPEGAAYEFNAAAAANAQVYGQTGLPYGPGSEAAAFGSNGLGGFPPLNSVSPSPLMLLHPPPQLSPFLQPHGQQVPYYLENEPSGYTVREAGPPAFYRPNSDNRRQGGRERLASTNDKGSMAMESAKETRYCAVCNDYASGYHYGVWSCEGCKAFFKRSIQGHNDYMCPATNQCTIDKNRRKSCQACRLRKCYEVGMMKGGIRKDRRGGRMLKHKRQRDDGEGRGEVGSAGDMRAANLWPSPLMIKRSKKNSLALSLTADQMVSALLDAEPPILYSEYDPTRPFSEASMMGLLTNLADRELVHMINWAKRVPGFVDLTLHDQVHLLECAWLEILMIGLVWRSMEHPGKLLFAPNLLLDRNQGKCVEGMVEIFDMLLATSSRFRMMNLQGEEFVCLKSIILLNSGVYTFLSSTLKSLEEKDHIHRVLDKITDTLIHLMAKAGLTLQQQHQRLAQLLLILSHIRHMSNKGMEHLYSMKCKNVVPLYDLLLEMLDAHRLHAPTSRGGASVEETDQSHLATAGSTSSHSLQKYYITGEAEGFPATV

The first test concerns the target Estrogen receptor (Homo sapiens) (UniProt P03372). The test can be described thus: qHTS assay to identify small molecule agonists of the estrogen receptor alpha (ER-alpha) signaling pathway (AID 743075; calls by dose curve;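 note: HEK293 GripTite cells with ER-alpha and UAS-driven beta-lactamase reporter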). As to conditions: HEK293 ER-alpha-UAS-bla, beta-lactamase FRET ratio, 18 h; series mostly up to 70.1 µM. (Quantitative high-throughput screening tests each substance at several concentrations.)
As to `CCCCCCCCCCOc1cc2c(=O)c(C(=O)OCC)c[nH]c2cc1OCC`, the Potency result was “inactive”.

With `CCOC(=O)C1=NOC(c2ccccc2)(c2ccccc2)C1`, the Potency entry was “inactive”.

With `CCCOC(=O)CC`, the Potency entry is “inactive”.

Take `O=C(c1ccccc1O)c1ccccc1O`: the Potency entry is “inactive”.

`CCCCN(CCC(=O)OCC)C(C)=O`: the Potency entry was “inactive”.

In the case of `CC1OC1C1CCC2(C)OC2C1` (centres undefined), the Potency result is “inactive”.

Consider `CC1=CC(=O)[C@H]2C[C@@H]1C2(C)C`, for which the Potency result was “inactive”.

Regarding `CCN1C=CN(C)C1C` (centres undefined), the Potency entry was “inactive”.

Regarding `CN1CC(=O)N/C1=N/C(=O)Nc1cccc(Cl)c1`, the Potency entry is “inactive”.

Turning to `CN1CCC(=C2c3ccccc3CCc3cccnc32)CC1`, the Potency entry was “inactive”.

With `CC(=O)c1ccccc1[N+](=O)[O-]`, the Potency result is “inactive”.

Consider `O=C(O)c1cc(C(=O)O)cc(C(=O)O)c1`, for which the Potency entry was “inactive”.

With `CCN(CC#N)c1cccc(C)c1`, the Potency result is “inactive”.

`CCCCCCC1CCC(=O)O1` (centres undefined): the Potency entry was “inactive”.

For the molecule `C=CCCCCCCCCC(=O)OCC`, the Potency result was “inactive”.

Take `CC1=NN(c2cc(S(=O)(=O)O)ccc2Cl)C(=O)C1N=Nc1ccccc1` (centres undefined): the Potency entry is “inactive”.

Take `COCCOC[C@H](CC1(C(=O)NC2CCC(C(=O)O)CC2)CCCC1)C(=O)Oc1ccc2c(c1)CCC2` (some centres undefined): the Potency entry was “inactive”.

Consider `CO[C@@]1(NC(=O)C(C(=O)O)c2ccc(O)cc2)C(=O)N2C(C(=O)O)=C(CSc3nnnn3C)CO[C@@H]21` (some centres undefined), for which the Potency entry is “inactive”.

As for `CCN[C@H]1C[C@H](C)S(=O)(=O)c2sc(S(N)(=O)=O)cc21`, the Potency entry was “inactive”.

In the case of `CCCCOC(=O)CCC(C)=O`, the Potency result is “inactive”.

A further test has the same target. The test can be described thus: qHTS assay to identify small molecule agonists of the estrogen receptor alpha (ER-alpha) signaling pathway using the BG1 cell line (AID 743079). Note: nearly all actives have a fitted effect of over 20% in size. Note: potency is the fitted concentration of half-maximal effect. As to conditions: BG1Luc4E2 cells, ERE-luciferase agonist, 22 h; series mostly up to 70.3 µM.
Take `CCCCCCCCCCOc1cc2c(=O)c(C(=O)OCC)c[nH]c2cc1OCC`: the Potency result was “inactive”.

Consider `CCOC(=O)C1=NOC(c2ccccc2)(c2ccccc2)C1`, for which the Potency entry was “inactive”.

On to `CCCOC(=O)CC`, for which the Potency result was “inactive”.

Turning to `O=C(c1ccccc1O)c1ccccc1O`, the Potency entry was “inactive”.

Take `CCCCN(CCC(=O)OCC)C(C)=O`: the Potency entry was “inactive”.

`CC1OC1C1CCC2(C)OC2C1` (centres undefined): the Potency result was “inactive”.

Consider `CC1=CC(=O)[C@H]2C[C@@H]1C2(C)C`, for which the Potency entry is “inactive”.

As to `CCN1C=CN(C)C1C` (centres undefined), the Potency result is “inactive”.

Take `CC(=O)N1C[C@H](O)C[C@H]1C(=O)O`: the Potency is 10.6 µM (active).

`CN1CC(=O)N/C1=N/C(=O)Nc1cccc(Cl)c1`: the Potency was 29.8 µM (active) and 5.31 µM (active).

For `CN1CCC(=C2c3ccccc3CCc3cccnc32)CC1`, the Potency entry is “inactive”.

With `CC(=O)c1ccccc1[N+](=O)[O-]`, the Potency result is “inactive”.

Consider `O=C(O)c1cc(C(=O)O)cc(C(=O)O)c1`, for which the Potency result was “inactive”.

For the molecule `CCN(CC#N)c1cccc(C)c1`, the Potency entry was “inactive”.

Regarding `CCCCCCC1CCC(=O)O1` (centres undefined), the Potency entry was “inactive”.

As to `C=CCCCCCCCCC(=O)OCC`, the Potency entry is “inactive”.

Consider `CC(C)(C)C(=O)c1ccccc1`, for which the Potency is 61.1 µM (active).

As for `CC1=NN(c2cc(S(=O)(=O)O)ccc2Cl)C(=O)C1N=Nc1ccccc1` (centres undefined), the Potency entry is “inactive”.

Consider `COCCOC[C@H](CC1(C(=O)NC2CCC(C(=O)O)CC2)CCCC1)C(=O)Oc1ccc2c(c1)CCC2` (some centres undefined), for which the Potency result is “inactive”.

In the case of `CO[C@@]1(NC(=O)C(C(=O)O)c2ccc(O)cc2)C(=O)N2C(C(=O)O)=C(CSc3nnnn3C)CO[C@@H]21` (some centres undefined), the Potency entry was “inactive”.

Regarding `CCN[C@H]1C[C@H](C)S(=O)(=O)c2sc(S(N)(=O)=O)cc21`, the Potency result was “inactive”.

In the case of `CCCCOC(=O)CCC(C)=O`, the Potency result is “inactive”.

Tested on in the next test: not listed separately
The test can be described thus: qHTS assay to identify small molecule antagonists of the estrogen receptor alpha (ER-alpha) signaling pathway using the BG1 cell line (AID 743080; calls by dose curve;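 note: BG1 cells stimulated with 17beta-estradiol alongside compound; nearly all actives have a fitted effect of over 25% in size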). The following applies: BG1Luc4E2 ERE-luciferase antagonist mode, luminescence; series mostly up to 70.3 µM. In outline: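 Quantitative HTS on the Tox21 10K library: BG1 cells with endogenous ER-alpha and ERE-luciferase reporter, 17beta-estradiol stimulation, 21.5 h compound exposure, luminescence endpoint with parallel fluorescence cytotoxicity counter-read.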
Regarding `CCCCCCCCCCOc1cc2c(=O)c(C(=O)OCC)c[nH]c2cc1OCC`, the Potency result was “inactive”.

`CCOC(=O)C1=NOC(c2ccccc2)(c2ccccc2)C1`: the Potency entry was “inactive”.

On to `CCCOC(=O)CC`, for which the Potency result was “inactive”.

On to `O=C(c1ccccc1O)c1ccccc1O`, for which the Potency result is “inactive”.

In the case of `CCCCN(CCC(=O)OCC)C(C)=O`, the Potency result was “inactive”.

For `CC1OC1C1CCC2(C)OC2C1` (centres undefined), the Potency result is “inactive”.

Take `CC1=CC(=O)[C@H]2C[C@@H]1C2(C)C`: the Potency result is “inactive”.

Turning to `CCN1C=CN(C)C1C` (centres undefined), the Potency entry is “inactive”.

For `CC(=O)N1C[C@H](O)C[C@H]1C(=O)O`, the Potency result is “inactive”.

`CN1CCC(=C2c3ccccc3CCc3cccnc32)CC1`: the Potency entry was “inactive”.

Turning to `CC(=O)c1ccccc1[N+](=O)[O-]`, the Potency result is “inactive”.

Consider `O=C(O)c1cc(C(=O)O)cc(C(=O)O)c1`, for which the Potency entry is “inactive”.

Turning to `CCN(CC#N)c1cccc(C)c1`, the Potency result is “inactive”.

As to `CCCCCCC1CCC(=O)O1` (centres undefined), the Potency result is “inactive”.

Consider `C=CCCCCCCCCC(=O)OCC`, for which the Potency entry was “inactive”.

For `CC(C)(C)C(=O)c1ccccc1`, the Potency entry was “inactive”.

Consider `CC1=NN(c2cc(S(=O)(=O)O)ccc2Cl)C(=O)C1N=Nc1ccccc1` (centres undefined), for which the Potency entry was “inactive”.

Take `CC(C)NNC(=O)c1ccncc1`: the Potency result was “inactive”.

Turning to `CCCCCC(C)N` (centres undefined), the Potency entry is “inactive”.

`COCCOC[C@H](CC1(C(=O)NC2CCC(C(=O)O)CC2)CCCC1)C(=O)Oc1ccc2c(c1)CCC2` (some centres undefined): the Potency entry is “inactive”.

Take `CO[C@@]1(NC(=O)C(C(=O)O)c2ccc(O)cc2)C(=O)N2C(C(=O)O)=C(CSc3nnnn3C)CO[C@@H]21` (some centres undefined): the Potency result was “inactive”.

For `CCN[C@H]1C[C@H](C)S(=O)(=O)c2sc(S(N)(=O)=O)cc21`, the Potency entry was “inactive”.

On to `CCCCOC(=O)CCC(C)=O`, for which the Potency entry was “inactive”.

Tested on in another test: not listed separately
The test can be described thus: qHTS assay to identify small molecule antagonists of the estrogen receptor alpha (ER-alpha) signaling pathway using the BG1 cell line - cell viability counter screen (AID 743081).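 Note: compound given together with 17beta-estradiol as the ER stimulus; nearly all actives have a fitted effect of over 45% in size.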 The following applies: BG1Luc4E2 viability, CellTiter-Fluor, 22 h; series mostly up to 70.3 µM.
`CC(C)[C@H]1CC[C@@H](C)CC1=O`: the outcome was inactive.

On to `CCCCCCCCCCOc1cc2c(=O)c(C(=O)OCC)c[nH]c2cc1OCC`, for which the molecule was classed as inactive.

For `CCOC(=O)C1=NOC(c2ccccc2)(c2ccccc2)C1`, the result was inactive.

As for `CCCOC(=O)CC`, the call was inactive.

As to `O=C(c1ccccc1O)c1ccccc1O`, the result was inactive.

Regarding `COc1cc2c(cc1OC)-c1cc3ccc(OC)c(OC)c3c[n+]1CC2`, the call was inactive.

`NC(=O)N[C@@H](CCC(=O)O)C(=O)O`: the call was inactive.

As to `CCCCN(CCC(=O)OCC)C(C)=O`, the call was inactive.

Consider `CC1OC1C1CCC2(C)OC2C1` (centres undefined), for which the result was inactive.

As for `CC1=CC(=O)[C@H]2C[C@@H]1C2(C)C`, the outcome was inactive.

`CC(C)C(=O)OC(=O)C(C)C`: the molecule was classed as inactive.

Take `CCN1C=CN(C)C1C` (centres undefined): the molecule was called inactive.

On to `O=C1NC(=O)C2CC=CCC12` (centres undefined), for which the result was inactive.

`CC(=O)N1C[C@H](O)C[C@H]1C(=O)O`: the molecule was called inactive.

On to `O=C(c1ccccc1)C1(O)CCCCC1`, for which the molecule was classed as inactive.

`CN1CC(=O)N/C1=N/C(=O)Nc1cccc(Cl)c1`: the molecule was called inactive.

For the molecule `CN1CCC(=C2c3ccccc3CCc3cccnc32)CC1`, the result was inactive.

Consider `CC(=O)c1ccccc1[N+](=O)[O-]`, for which the molecule was classed as inactive.

In the case of `O=C(O)c1cc(C(=O)O)cc(C(=O)O)c1`, the result was inactive.

`CCN(CC#N)c1cccc(C)c1`: the molecule was called inactive.

As for `CCCCCCC1CCC(=O)O1` (centres undefined), the result was inactive.

For `NC(=O)N1c2ccccc2CC(=O)c2ccccc21`, the molecule was classed as inactive.

On to `CC(C#N)(CCC(=O)O)N=NC(C)(C#N)CCC(=O)O` (centres undefined), for which the call was inactive.

Consider `O=CN(CCO)CCO`, for which the result was inactive.

Take `NC(=O)Cc1cccc2ccccc12`: the molecule was called inactive.

Regarding `C=CCCCCCCCCC(=O)OCC`, the molecule was classed as inactive.

As to `CC(C)(C)C(=O)c1ccccc1`, the molecule was classed as inactive.

For the molecule `CC1(C)[C@@H]2CC[C@@]1(C)[C@H](O)C2`, the result was inactive.

With `CC(C)NNC(=O)c1ccncc1`, the result was inactive.

`CCCCCC(C)N` (centres undefined): the molecule was called inactive.

`COCCOC[C@H](CC1(C(=O)NC2CCC(C(=O)O)CC2)CCCC1)C(=O)Oc1ccc2c(c1)CCC2` (some centres undefined): the outcome was inactive.

Regarding `CC(=O)Nc1ccc(OCC(O)CNC(C)C)cc1` (centres undefined), the molecule was classed as inactive.

`CCN[C@H]1C[C@H](C)S(=O)(=O)c2sc(S(N)(=O)=O)cc21`: the molecule was called inactive.

Turning to `CCCCOC(=O)CCC(C)=O`, the outcome was inactive.
